Reference: paper PMC12820563, “FoxP3 forms a head-to-head dimer in vivo and stabilizes its multimerization on adjacent microsatellites”
The full ranking holds about 16,000 sequences; the median of “rpm ratio (pull-down/input)” is about 0.94, and the highest 2% start at about 1.7. Many of the other results were omitted from the sample, so the highest values are more common in it than they were.

Each sequence was assayed against T1, MBP-FoxP1dN (Mus musculus, UniProt P58462 326-579) (assay: PD-seq (MBP pull-down with sequencing); 20 mM Tris-HCl pH 7.5, 100 mM NaCl, 1.5 mM MgCl2, 0.4 uM protein, 0.1 uM dsDNA library, 30 min, room temperature, amylose pull-down; high values mean tight binding). Conditions: protein: recombinant; tags: His6-MBP; chain copies: 2; dsDNA, one strand shown.
T1 sequence: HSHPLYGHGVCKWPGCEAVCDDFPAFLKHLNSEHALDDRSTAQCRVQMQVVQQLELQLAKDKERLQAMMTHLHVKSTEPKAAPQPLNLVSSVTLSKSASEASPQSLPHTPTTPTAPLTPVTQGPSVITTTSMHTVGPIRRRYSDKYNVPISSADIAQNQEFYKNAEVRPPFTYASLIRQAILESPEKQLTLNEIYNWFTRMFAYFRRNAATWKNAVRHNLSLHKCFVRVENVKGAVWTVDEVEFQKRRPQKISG
Summary of the method: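 Binding is given as reads-per-million enrichment, pull-down over input, with replicates pooled. The bait was an N-terminus-lacking mouse FoxP3 or FoxP1 fragment with a His6-MBP tag, expressed in E. coli and used at 0.4 µM with 0.1 µM Klenow-filled degenerate double-stranded DNA library for 30 min at room temperature in Tris pH 7.5 buffer with NaCl and MgCl2. Amylose resin pull-down with three washes was followed by proteinase K release, PCR barcoding and Illumina sequencing.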

Sequence | binding signal
GATGATTGTTCTCCCAGCTGATGAATTAAACTCTTCGAGTAAACAAATTTTCCTAATCTTTCTGTTCAAGCGCCATCTAC | 0.825 RPM ratio (pull-down/input)
GATGATTGTTCTCCCAGCTGATGAATTAACATCATCGAGTAAACAAATTTTCCTAATCTTTCTGTTCAAGCGCCATCTAC | 1.31 RPM ratio (pull-down/input)
GATGATTGTTCTCCCAGCTGATGAATTGATCTTATCGAGTAAACAAATTTTCCTAATCTTTCTGTTCAAGCGCCATCTAC | 1.08 RPM ratio (pull-down/input)
GATGATTGTTCTCCCAGCTGATGAATTTGTGTCGTCGAGTAAACAAATTTTCCTAATCTTTCTGTTCAAGCGCCATCTAC | 1.23 RPM ratio (pull-down/input)
GATGATTGTTCTCCCAGCTGATGAATTTCTTTTATCGAGTAAACAAATTTTCCTAATCTTTCTGTTCAAGCGCCATCTAC | 1.03 RPM ratio (pull-down/input)
GATGATTGTTCTCCCAGCTGATGAATTGTTGTGCTCGAGTAAACAAATTTTCCTAATCTTTCTGTTCAAGCGCCATCTAC | 2.06 RPM ratio (pull-down/input)
GATGATTGTTCTCCCAGCTGATGAATTGCTTTGTTCGAGTAAACAAATTTTCCTAATCTTTCTGTTCAAGCGCCATCTAC | 1.11 RPM ratio (pull-down/input)
GATGATTGTTCTCCCAGCTGATGAATTAACAATATCGAGTAAACAAATTTTCCTAATCTTTCTGTTCAAGCGCCATCTAC | 1.87 RPM ratio (pull-down/input)
GATGATTGTTCTCCCAGCTGATGAATTAGTCTGGTCGAGTAAACAAATTTTCCTAATCTTTCTGTTCAAGCGCCATCTAC | 0.822 RPM ratio (pull-down/input)
GATGATTGTTCTCCCAGCTGATGAATTGGTATTATCGAGTAAACAAATTTTCCTAATCTTTCTGTTCAAGCGCCATCTAC | 1.9 RPM ratio (pull-down/input)
GATGATTGTTCTCCCAGCTGATGAATTCGCCCGTTCGAGTAAACAAATTTTCCTAATCTTTCTGTTCAAGCGCCATCTAC | 0.826 RPM ratio (pull-down/input)
GATGATTGTTCTCCCAGCTGATGAATTGACTAAGTCGAGTAAACAAATTTTCCTAATCTTTCTGTTCAAGCGCCATCTAC | 1.03 RPM ratio (pull-down/input)
GATGATTGTTCTCCCAGCTGATGAATTGCTATTGTCGAGTAAACAAATTTTCCTAATCTTTCTGTTCAAGCGCCATCTAC | 2.28 RPM ratio (pull-down/input)
GATGATTGTTCTCCCAGCTGATGAATTTTTTTTATCGAGTAAACAAATTTTCCTAATCTTTCTGTTCAAGCGCCATCTAC | 0.958 RPM ratio (pull-down/input)
GATGATTGTTCTCCCAGCTGATGAATTGGTGCATTCGAGTAAACAAATTTTCCTAATCTTTCTGTTCAAGCGCCATCTAC | 1.35 RPM ratio (pull-down/input)
GATGATTGTTCTCCCAGCTGATGAATTGATGTTGTCGAGTAAACAAATTTTCCTAATCTTTCTGTTCAAGCGCCATCTAC | 2.52 RPM ratio (pull-down/input)
GATGATTGTTCTCCCAGCTGATGAATTCCGTAAATCGAGTAAACAAATTTTCCTAATCTTTCTGTTCAAGCGCCATCTAC | 1.2 RPM ratio (pull-down/input)
GATGATTGTTCTCCCAGCTGATGAATTACTATATTCGAGTAAACAAATTTTCCTAATCTTTCTGTTCAAGCGCCATCTAC | 1.23 RPM ratio (pull-down/input)
GATGATTGTTCTCCCAGCTGATGAATTCTGGACATCGAGTAAACAAATTTTCCTAATCTTTCTGTTCAAGCGCCATCTAC | 0.937 RPM ratio (pull-down/input)
GATGATTGTTCTCCCAGCTGATGAATTTCAAATTTCGAGTAAACAAATTTTCCTAATCTTTCTGTTCAAGCGCCATCTAC | 0.846 RPM ratio (pull-down/input)
GATGATTGTTCTCCCAGCTGATGAATTGTTGATTTCGAGTAAACAAATTTTCCTAATCTTTCTGTTCAAGCGCCATCTAC | 2.42 RPM ratio (pull-down/input)
GATGATTGTTCTCCCAGCTGATGAATTTTGCATCTCGAGTAAACAAATTTTCCTAATCTTTCTGTTCAAGCGCCATCTAC | 1.52 RPM ratio (pull-down/input)
GATGATTGTTCTCCCAGCTGATGAATTGTCTCCATCGAGTAAACAAATTTTCCTAATCTTTCTGTTCAAGCGCCATCTAC | 1.11 RPM ratio (pull-down/input)
GATGATTGTTCTCCCAGCTGATGAATTGAATATATCGAGTAAACAAATTTTCCTAATCTTTCTGTTCAAGCGCCATCTAC | 1.04 RPM ratio (pull-down/input)
GATGATTGTTCTCCCAGCTGATGAATTTGCATGATCGAGTAAACAAATTTTCCTAATCTTTCTGTTCAAGCGCCATCTAC | 1.05 RPM ratio (pull-down/input)
GATGATTGTTCTCCCAGCTGATGAATTCAATGAATCGAGTAAACAAATTTTCCTAATCTTTCTGTTCAAGCGCCATCTAC | 0.93 RPM ratio (pull-down/input)

Sequence | binding signal
GATGATTGTTCTCCCAGCTGATGAATTATTACTGTCGAGTAAACAAATTTTCCTAATCTTTCTGTTCAAGCGCCATCTAC | 1.17 RPM ratio (pull-down/input)
GATGATTGTTCTCCCAGCTGATGAATTGTATATTTCGAGTAAACAAATTTTCCTAATCTTTCTGTTCAAGCGCCATCTAC | 1.52 RPM ratio (pull-down/input)
GATGATTGTTCTCCCAGCTGATGAATTGTTTGTCTCGAGTAAACAAATTTTCCTAATCTTTCTGTTCAAGCGCCATCTAC | 2.6 RPM ratio (pull-down/input)
GATGATTGTTCTCCCAGCTGATGAATTTATATTTTCGAGTAAACAAATTTTCCTAATCTTTCTGTTCAAGCGCCATCTAC | 2.37 RPM ratio (pull-down/input)
GATGATTGTTCTCCCAGCTGATGAATTGCCCCCATCGAGTAAACAAATTTTCCTAATCTTTCTGTTCAAGCGCCATCTAC | 0.972 RPM ratio (pull-down/input)
GATGATTGTTCTCCCAGCTGATGAATTACATTCCTCGAGTAAACAAATTTTCCTAATCTTTCTGTTCAAGCGCCATCTAC | 1.2 RPM ratio (pull-down/input)
GATGATTGTTCTCCCAGCTGATGAATTTTGCGCGTCGAGTAAACAAATTTTCCTAATCTTTCTGTTCAAGCGCCATCTAC | 1.04 RPM ratio (pull-down/input)
GATGATTGTTCTCCCAGCTGATGAATTCCAAGTATCGAGTAAACAAATTTTCCTAATCTTTCTGTTCAAGCGCCATCTAC | 0.949 RPM ratio (pull-down/input)
GATGATTGTTCTCCCAGCTGATGAATTACAATTGTCGAGTAAACAAATTTTCCTAATCTTTCTGTTCAAGCGCCATCTAC | 1.4 RPM ratio (pull-down/input)
GATGATTGTTCTCCCAGCTGATGAATTGTTGTCTTCGAGTAAACAAATTTTCCTAATCTTTCTGTTCAAGCGCCATCTAC | 2.29 RPM ratio (pull-down/input)
GATGATTGTTCTCCCAGCTGATGAATTGGGGCAATCGAGTAAACAAATTTTCCTAATCTTTCTGTTCAAGCGCCATCTAC | 1.01 RPM ratio (pull-down/input)
GATGATTGTTCTCCCAGCTGATGAATTGAGATGCTCGAGTAAACAAATTTTCCTAATCTTTCTGTTCAAGCGCCATCTAC | 1.07 RPM ratio (pull-down/input)
GATGATTGTTCTCCCAGCTGATGAATTGTTATTTTCGAGTAAACAAATTTTCCTAATCTTTCTGTTCAAGCGCCATCTAC | 3.47 RPM ratio (pull-down/input)
GATGATTGTTCTCCCAGCTGATGAATTAGGTGATTCGAGTAAACAAATTTTCCTAATCTTTCTGTTCAAGCGCCATCTAC | 1.06 RPM ratio (pull-down/input)
GATGATTGTTCTCCCAGCTGATGAATTGTCAACTTCGAGTAAACAAATTTTCCTAATCTTTCTGTTCAAGCGCCATCTAC | 1.31 RPM ratio (pull-down/input)
GATGATTGTTCTCCCAGCTGATGAATTAGCGCACTCGAGTAAACAAATTTTCCTAATCTTTCTGTTCAAGCGCCATCTAC | 0.88 RPM ratio (pull-down/input)
GATGATTGTTCTCCCAGCTGATGAATTGTTTACGTCGAGTAAACAAATTTTCCTAATCTTTCTGTTCAAGCGCCATCTAC | 2.79 RPM ratio (pull-down/input)
GATGATTGTTCTCCCAGCTGATGAATTCATCCACTCGAGTAAACAAATTTTCCTAATCTTTCTGTTCAAGCGCCATCTAC | 0.832 RPM ratio (pull-down/input)
GATGATTGTTCTCCCAGCTGATGAATTTTATGTGTCGAGTAAACAAATTTTCCTAATCTTTCTGTTCAAGCGCCATCTAC | 1.13 RPM ratio (pull-down/input)
GATGATTGTTCTCCCAGCTGATGAATTTTTTTGTTCGAGTAAACAAATTTTCCTAATCTTTCTGTTCAAGCGCCATCTAC | 0.971 RPM ratio (pull-down/input)
GATGATTGTTCTCCCAGCTGATGAATTCATGTTGTCGAGTAAACAAATTTTCCTAATCTTTCTGTTCAAGCGCCATCTAC | 2.26 RPM ratio (pull-down/input)
GATGATTGTTCTCCCAGCTGATGAATTAGTGTGTTCGAGTAAACAAATTTTCCTAATCTTTCTGTTCAAGCGCCATCTAC | 1.35 RPM ratio (pull-down/input)
GATGATTGTTCTCCCAGCTGATGAATTATCCCTGTCGAGTAAACAAATTTTCCTAATCTTTCTGTTCAAGCGCCATCTAC | 0.907 RPM ratio (pull-down/input)
GATGATTGTTCTCCCAGCTGATGAATTTATTTTGTCGAGTAAACAAATTTTCCTAATCTTTCTGTTCAAGCGCCATCTAC | 1.62 RPM ratio (pull-down/input)
GATGATTGTTCTCCCAGCTGATGAATTCGGACTATCGAGTAAACAAATTTTCCTAATCTTTCTGTTCAAGCGCCATCTAC | 0.87 RPM ratio (pull-down/input)
